Bcl-xL primary = inhibitors of human Bcl-xL; Q07817; GST-Bcl-xL / FITC-Bim BH3 peptide fluorescence polarization; inhibition, % at 10.9 µM; hit rate 0.7% among 320,000; AID 2129;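 active = inhibition above the mean of all tested compounds plus 3 SD, cutoff set per campaign, cut at about 30% in these data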;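 also: 0% = DMSO wells and 100% = unlabeled Bim-BH3 peptide competitor; inhibitors lower millipolarization by displacing the labeled peptide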
Mcl1 Bid PPI = disrupts binding of human Mcl-1 to Bid peptide. hit rate 0.97% among 220,000. TR-FRET Mcl-1/Bid-Dy647 peptide binding, 1536-well. inhibition, % at 21.7 µM. Q07820. AID 1021;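 active = compounds that cut the binding signal by more than half at the single screening dose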;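 also: His-tagged Mcl-1 with europium anti-His antibody binding Bid BH3 peptide; 0% = Mcl-1 plus peptide wells and 100% = peptide-only wells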
MCL1-BIM inh = inhibitors of human MCL1 binding to BIM-BH3 peptide | inhibition, % at 10.9 µM | GST-MCL1 / FITC-Bim-BH3 fluorescence polarization | AID 2057 | Q07820 | hit rate 0.68% among 320,000;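 active = inhibition above the mean inhibition of all tested compounds plus 3 SD, set per campaign, cut at about 40% in these data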;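 also: 0% = DMSO wells and 100% = unlabeled Bim-BH3 peptide control; higher means more loss of mP so more displacement of Bim peptide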
GLD-1 RNA inh = GLD-1-TGE RNA interaction inhibition (C. elegans); hit rate 0.44% among 320,000; purified GLD-1 + fluorescein TGE RNA, fluorescence polarization; inhibition, % at 5.96 µM; Q17339; AID 2280;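 active = percent inhibition above a per-plate cutoff, the plate mean of test compounds plus 3 SD, cut at about 30% in these data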;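 also: 0% = DMSO wells with GLD-1 and probe and 100% = wells lacking GLD-1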
Target sequence (Q17339 whole entry, looked up): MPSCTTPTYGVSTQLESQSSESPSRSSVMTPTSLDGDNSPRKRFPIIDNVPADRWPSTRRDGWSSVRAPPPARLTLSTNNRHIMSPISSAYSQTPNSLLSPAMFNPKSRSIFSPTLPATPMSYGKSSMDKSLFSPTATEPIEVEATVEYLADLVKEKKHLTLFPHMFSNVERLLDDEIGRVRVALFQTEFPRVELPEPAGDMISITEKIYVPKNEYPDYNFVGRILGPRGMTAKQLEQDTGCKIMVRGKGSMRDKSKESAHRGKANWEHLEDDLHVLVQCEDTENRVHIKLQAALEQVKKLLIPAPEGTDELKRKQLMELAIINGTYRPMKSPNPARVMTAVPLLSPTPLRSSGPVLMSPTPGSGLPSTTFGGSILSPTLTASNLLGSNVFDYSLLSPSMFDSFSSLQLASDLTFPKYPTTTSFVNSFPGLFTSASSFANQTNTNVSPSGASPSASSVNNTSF
Mcl-1 Bim block = disrupts Bim peptide binding to human Mcl-1; Q07820; hit rate 0.1% among 190,000; inhibition, % at 10 µM; Bead-based flow cytometry, Bim peptide-Mcl-1 binding; in the data active = inhibition above about 40%;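 also: 0% = no compound tracer wells and 100% = peptide blocker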
Mcl1-Noxa inh = Mcl-1/Noxa interaction inhibition. AID 1022. inhibition, % at 21.7 µM. hit rate 1.5% among 220,000. TR-FRET Mcl-1/Noxa peptide binding, 2 h;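 active = compounds that cut the protein-peptide binding signal by more than 50% relative to plate controls in a single-dose test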;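 also: His-tagged Mcl-1 with rhodamine Noxa BH3 peptide and terbium anti-His antibody; 0% = Mcl-1 plus Noxa peptide wells and 100% = peptide-only wells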
Active calls of the source: *. Sampled rows, rich in hits. Any-hit rate of the full collection: about 2.3%.

`CCOC(=O)c1ccccc1NC(=O)C1CSC2(C)CCC(=O)N12` (centres undefined) gave Bcl-xL primary 2, MCL1-BIM inh -6 and GLD-1 RNA inh 6.
For Oc1ccccc1N1CCN(C(c2ccccc2)c2ccccc2)CC1 the results were Bcl-xL primary 6, MCL1-BIM inh 5 and GLD-1 RNA inh -2.
For COc1cccc(C(=O)Nc2ccc3nc(N4CCN(c5ncccn5)CC4)cc(C)c3c2)c1OC the results were Bcl-xL primary -2, Mcl1 Bid PPI 83*, MCL1-BIM inh -15, GLD-1 RNA inh -9, Mcl-1 Bim block 6 and Mcl1-Noxa inh 74*.
Screening C=CCn1c(SCC(=O)c2[nH]c(C)c(C(C)=O)c2C)nnc1-c1ccncc1 returned Bcl-xL primary -1, Mcl1 Bid PPI 5, MCL1-BIM inh -4, GLD-1 RNA inh -1, Mcl-1 Bim block -1 and Mcl1-Noxa inh 8.
Cc1cnc(NC(=O)c2c(-c3ccccc3)noc2C)s1 was read as Bcl-xL primary 0, Mcl1 Bid PPI -63, MCL1-BIM inh -3, GLD-1 RNA inh 4 and Mcl1-Noxa inh -12.
CCOC(=O)C1=C(COC(=O)c2ccccc2OC(F)F)NC(=O)NC1C (centres undefined) was read as Bcl-xL primary -3, MCL1-BIM inh 0 and GLD-1 RNA inh 2.
Screening CCOC(=O)CC1COCCN1C(=O)c1ccc2oc(Cc3ccccc3)nc2c1 (centres undefined) returned Bcl-xL primary 3, MCL1-BIM inh -7 and GLD-1 RNA inh 4.
For CC(=O)N1CC=C2C(C#N)=C(N)C(C#N)(C#N)C(C)C2C1 (centres undefined) the results were Bcl-xL primary 16, Mcl1 Bid PPI -15, MCL1-BIM inh 23, GLD-1 RNA inh 11, Mcl-1 Bim block -3 and Mcl1-Noxa inh 6.
`CC(C)C(=O)OCC(=O)NCc1ccccc1Cl` gave Bcl-xL primary 5, Mcl1 Bid PPI -16, MCL1-BIM inh 10, GLD-1 RNA inh 1, Mcl-1 Bim block -1 and Mcl1-Noxa inh 13.
`CCOC(=O)c1nc(C)sc1-c1ccnn1S(=O)(=O)c1ccc(C)cc1` gave Bcl-xL primary 2, Mcl1 Bid PPI 69*, MCL1-BIM inh 2, GLD-1 RNA inh 2 and Mcl1-Noxa inh 0.
CCc1ccc(NC(=S)NC2CC3CCC(C2)N3Cc2ccco2)cc1 (centres undefined) was read as Bcl-xL primary -2, Mcl1 Bid PPI 96*, MCL1-BIM inh -1, GLD-1 RNA inh 12, Mcl-1 Bim block -5 and Mcl1-Noxa inh 4.
Screening COCCN(C(=O)c1ccc(-c2ccc(Cl)cc2)o1)c1c(N)n(Cc2ccccc2)c(=O)[nH]c1=O returned Bcl-xL primary -1, MCL1-BIM inh 0 and GLD-1 RNA inh -2.
`CCOC(=O)c1cc2c(=O)n3cccc(C)c3nc2n(CCCOC)c1=NC(=O)c1cccnc1` gave Bcl-xL primary 10, Mcl1 Bid PPI -8, MCL1-BIM inh 8, GLD-1 RNA inh 4, Mcl-1 Bim block 0 and Mcl1-Noxa inh 10.
For CC(C)Oc1ccc(S(=O)(=O)N2CCCCC2)cc1NC(=O)C1CSC2(C)CCC(=O)N12 (centres undefined) the results were Bcl-xL primary 5, MCL1-BIM inh 2 and GLD-1 RNA inh -1.
Screening CN1C(=O)[C@@H]2C[C@@]3([C@@]45C[C@H]6C(=O)N(C)[C@@H](Cc7ccccc7)C(=O)N6[C@@H]4Nc4ccccc45)c4ccccc4N[C@H]3N2C(=O)[C@@H]1Cc1ccccc1 returned Bcl-xL primary 5, MCL1-BIM inh 11 and GLD-1 RNA inh -2.
`OCCN(CCO)c1nc(N2CCCCC2)c2nc(N(CCO)CCO)nc(N3CCCCC3)c2n1` gave Mcl1 Bid PPI -20, GLD-1 RNA inh 155*, Mcl-1 Bim block 1 and Mcl1-Noxa inh 7.
`C/C(=N/O)c1ccc2c(c1)OCCOCCOc1cc(/C(C)=N/O)ccc1OCCOCCO2` gave Bcl-xL primary 3, Mcl1 Bid PPI 21, MCL1-BIM inh 2, GLD-1 RNA inh 1, Mcl-1 Bim block 0 and Mcl1-Noxa inh 59*.
Screening CCc1nc(-c2ccccc2)c2ccccn12 returned Bcl-xL primary 5, Mcl1 Bid PPI 9, MCL1-BIM inh -1, GLD-1 RNA inh -1, Mcl-1 Bim block 0 and Mcl1-Noxa inh 62*.
`Cc1sc(NC(=O)CSc2nnc(-c3ccc(F)cc3)o2)c(C#N)c1C` gave Bcl-xL primary 1, Mcl1 Bid PPI 59*, MCL1-BIM inh 2, GLD-1 RNA inh -5, Mcl-1 Bim block 0 and Mcl1-Noxa inh 12.
`Cc1ccc(S(=O)(=O)NCCC(=O)N2CCCCCCC2)cc1` gave Bcl-xL primary 5, MCL1-BIM inh 3 and GLD-1 RNA inh -5.
`CC(C)[C@H](NC(=O)N1CCn2c1nc1ccccc12)C(=O)NC1CCCCC1` gave Bcl-xL primary 5, MCL1-BIM inh 4 and GLD-1 RNA inh 8.
For O=C1NN(c2ccc(Cl)cc2)C(=O)/C1=C\c1ccc(-c2cccc(C(=O)O)c2)o1 the results were Mcl1 Bid PPI 21, Mcl-1 Bim block 0 and Mcl1-Noxa inh 81*.
For CC(=O)C1=C(S(=O)(=O)c2ccc(C)cc2)CS(=O)(=O)C1 the results were Mcl1 Bid PPI -31, Mcl-1 Bim block 0 and Mcl1-Noxa inh 78*.
Screening Cc1ccccc1OCC(=O)Nc1ccc2c(c1)C(=O)c1ccccc1C2=O returned Bcl-xL primary 7, Mcl1 Bid PPI 8, MCL1-BIM inh 10, GLD-1 RNA inh 4, Mcl-1 Bim block -1 and Mcl1-Noxa inh 67*.
`NC(=S)n1[nH]c(-c2ccc([N+](=O)[O-])cc2)c(N=Nc2cccc(Cl)c2)c1=O` gave Mcl1 Bid PPI 82*, Mcl-1 Bim block -2 and Mcl1-Noxa inh 93*.
CC1(C)C(c2cccs2)=[N+]([O-])C2(CCCCC/C2=N\O)N1O (centres undefined) was read as Bcl-xL primary -7, Mcl1 Bid PPI 57*, MCL1-BIM inh -14, GLD-1 RNA inh 2, Mcl-1 Bim block -1 and Mcl1-Noxa inh -8.
For Cn1cc(Cl)c(C(=O)Nc2nc3ccc(Cl)cc3s2)n1 the results were Bcl-xL primary 2, Mcl1 Bid PPI -10, MCL1-BIM inh 7, GLD-1 RNA inh 1, Mcl-1 Bim block 0 and Mcl1-Noxa inh -24.
